Assay results as given in the supplement of paper PMC10981050.
Where “and” joins values, the source holds several entries; their conditions need not be identical. Equal values may be shown once. Where a name gives a salt, the structure may show the parent alone.

Experiments:
Assay in all cases: cell viability relative to vehicle control; higher = less cytotoxic
Settings in all cases: 10 µM
K562 = tested on: K562
Procedure, shortened: (§1)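 Each screen used CRISPR-edited mutant and wild-type clones from four leukaemia lines. Compounds were acoustically dispensed at a single 10 µM dose, and CellTiter-Glo luminescence was read after 48 h with the supernatant first removed. Viability was analysed in Genedata Screener and given as percent of the on-plate vehicle control.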

MARIMO = tested on: MARIMO
Procedure, shortened: as §1

MOLM14 = tested on: MOLM14
Procedure, shortened: as §1

OCI-AML2 = tested on: OCI-AML2
Procedure, shortened: as §1

Row | Structure (SMILES) | cell viability (K562; SRSF2 genotype: SRSF2 P95H/wt) | cell viability (K562; SRSF2 genotype: SRSF2 wt/wt) | cell viability (MARIMO; SRSF2 genotype: SRSF2 P95H/wt) | cell viability (MARIMO; SRSF2 genotype: SRSF2 wt/wt) | cell viability (MOLM14; SRSF2 genotype: SRSF2 P95H/wt) | cell viability (MOLM14; SRSF2 genotype: SRSF2 wt/wt) | cell viability (OCI-AML2; SRSF2 genotype: P95H/wt) | cell viability (OCI-AML2; SRSF2 genotype: wt/wt)
1 | COc1ccccc1N1CCN(CC(O)COc2cccc3ccccc23)CC1 (stereo not given) [Naftopidil (Flivas)] | 74.1% and 86.9% | 79.5% | 66.2% | 71.5% | 64.1% | 72.3% | 83.5% | 84.6%
2 | CN1CCC(NC(=O)c2cc(-c3c(O)cc(O)cc3Oc3ccc([N+](=O)[O-])cc3)on2)CC1 | 17.4% and 26.5% | 23.6% | 29.8% | 23.9% | 1.68% | 1.87% | 17.5% | 19.7%
3 | Oc1c(F)cc(-c2cnccc2-c2ccc(N3CCOCC3)cc2)cc1F | 101% and 106% | 105% | 97.5% | 92.6% | 75.5% | 104% | 120% | 103%
4 | CNC(=O)c1cc(Oc2ccc(NC(=O)Nc3ccc(Cl)c(C(F)(F)F)c3)cc2)ccn1 [Sorafenib Tosylate] | 7.11% and 11.7% | 11.8% | 35.8% | 29.3% | 9.9% | 11.5% | 9.8% | 11.3%
5 | O=c1[nH]c(=S)[nH]c2nc(-c3ccccc3)c(-c3ccccc3)nc12 | 97.9% and 90.8% | 92% | 103% | 105% | 92.8% | 97.4% | 98.9% | 98.3%
6 | Cc1cc(C)c(S(=O)(=O)n2cc(C)cc2C)c(C)c1 | 90.6% and 98.6% | 95.1% | 90.8% | 88.4% | 84.7% | 92.2% | 99.7% | 102%
7 | CC(=O)OCC(=O)[C@H]1CC[C@H]2[C@@H]3CCC4=CC(=O)CC[C@]4(C)[C@H]3CC[C@]12C [Deoxycorticosterone acetate] | 91.4% and 91.9% | 98.4% | 89.8% | 99% | 89% | 96.2% | 86.1% | 76.2%
8 | COC(=O)[C@H](c1ccccc1Cl)N1CCc2sccc2C1 [Clopidogrel (Plavix)] | 98.2% and 98.5% | 94.4% | 78.9% | 101% | 94.1% | 96.9% | 85.4% | 93.4%
9 | O=c1ccc2ccc(O)c(O)c2o1 [Daphnetin] | 79.5% and 82.3% | 83.5% | 75.2% | 89% | 84.4% | 93.2% | 81.4% | 86.2%
10 | CN1CC(=O)N2[C@H](c3ccc4c(c3)OCO4)c3[nH]c4ccccc4c3C[C@@H]2C1=O [Tadalafil (Cialis)] | 101% and 99.7% | 106% | 98.5% | 105% | 97.3% | 99.8% | 103% | 108%
11 | CN[C@@H]1[C@H](O)[C@H](NC)[C@H]2O[C@@]3(O)C(=O)C[C@@H](C)O[C@H]3O[C@@H]2[C@H]1O [Spectinomycin 2HCl] | 101% and 102% | 93.5% | 103% | 102% | 104% | 99% | 106% | 94.4%
12 | O=NN(CCCl)C(=O)NC1CCCCC1 [Lomustine (CeeNU)] | 95% and 113% | 111% | 100% | 99.9% | 84% | 97.9% | 97.2% | 105%
13 | CCCc1cc(C(N)=S)ccn1 [Protionamide (Prothionamide)] | 99% and 98.7% | 101% | 98.8% | 102% | 95.4% | 102% | 100% | 112%
14 | CCOC(=O)O[C@]1(C(=O)OCCl)CC[C@H]2[C@@H]3CCC4=CC(=O)C=C[C@]4(C)[C@H]3[C@@H](O)C[C@@]21C [Loteprednol etabonate] | 93.6% and 104% | 98% | 92.1% | 98.5% | 96.3% | 97.2% | 111% | 114%
15 | COc1ccc(C(=O)O)cc1O [Isovanillic acid] | 97.7% and 89.4% | 95.3% | 85.2% | 97.5% | 87.1% | 90.6% | 82.2% | 86.7%
16 | COc1ccc(S(=O)(=O)Nc2cc(-c3c(O)ccc4ccccc34)c(O)c3ccccc23)cc1 | 7.52% and 4.96% | 34.5% | 0.33% | 0.36% | 0.32% | 0.34% | 0.37% | 0.35%
17 | Fc1ccc2[nH]ccc2c1-c1nc(N2CCOCC2)c2sc(CN3CCN(CC4CC4)CC3)cc2n1 | 77.2% and 81.7% | 76.6% | 68.5% | 67.3% | 45.5% | 45.1% | 40.4% | 34.5%
18 | CC(C)(C)OC(=O)N[C@@H]1CCCC[C@H]1N [(1R,2R)-trans-N-Boc-1,2-cyclohexanediamine] | 104% and 108% | 98.6% | 101% | 104% | 101% | 105% | 114% | 104%
19 | CC(=O)OC1CCC2C3CCc4cc(O)ccc4C3CCC12C (stereo not given) | 96.5% and 85% | 90.6% | 85.8% | 98.9% | 96.9% | 96.2% | 87.7% | 96.1%
20 | C=CC[N+]1([C@H]2C[C@H]3[C@@H]4CC[C@H]5C[C@H](O)[C@@H](N6CCOCC6)C[C@]5(C)[C@H]4CC[C@]3(C)[C@H]2OC(C)=O)CCCC1 [Rocuronium bromide] | 98.3% and 90.4% | 91.2% | 90.3% | 95.3% | 103% | 96.7% | 88.1% | 99.3%

Row | Structure (SMILES) | cell viability (K562; SRSF2 genotype: SRSF2 P95H/wt) | cell viability (K562; SRSF2 genotype: SRSF2 wt/wt) | cell viability (MARIMO; SRSF2 genotype: SRSF2 P95H/wt) | cell viability (MARIMO; SRSF2 genotype: SRSF2 wt/wt) | cell viability (MOLM14; SRSF2 genotype: SRSF2 P95H/wt) | cell viability (MOLM14; SRSF2 genotype: SRSF2 wt/wt) | cell viability (OCI-AML2; SRSF2 genotype: P95H/wt) | cell viability (OCI-AML2; SRSF2 genotype: wt/wt)
21 | C[C@@H]1[C@H](O)[C@@H](C)/C=C/C=C/C=C/C=C/C=C/C=C/C=C/[C@H](O[C@@H]2O[C@H](C)[C@@H](O)[C@H](N)[C@@H]2O)C[C@@H]2O[C@](O)(C[C@@H](O)C[C@@H](O)[C@H](O)CC[C@@H](O)C[C@@H](O)CC(=O)O[C@H]1C)C[C@H](O)[C@H]2C(=O)O [Amphotericin B] | 97.4% and 101% | 104% | 110% | 103% | 93.9% | 101% | 126% | 110%
22 | CC(O)COCC1OC2OC3C(COCC(C)O)OC(OC4C(COCC(C)O)OC(OC5C(COCC(C)O)OC(OC6C(COCC(C)O)OC(OC7C(COCC(C)O)OC(OC8C(COCC(C)O)OC(OC1C(O)C2O)C(O)C8O)C(O)C7O)C(O)C6O)C(O)C5O)C(O)C4O)C(O)C3O (stereo not given) | 100% and 108% | 109% | 105% | 112% | 106% | 108% | 108% | 95.8%
23 | OC(c1ccccc1)(c1ccccc1)C12CC[N+](CCOCc3ccccc3)(CC1)CC2 [Umeclidinium bromide] | 81.8% and 94.9% | 89.5% | 76.2% | 90.9% | 86.5% | 81.6% | 75.6% | 85.1%
24 | CN(CCN1CCC(OC(=O)Nc2ccccc2-c2ccccc2)CC1)C(=O)c1ccc(CN2CCC(C(N)=O)CC2)cc1 [Revefenacin] | 94.7% and 89.9% | 92.8% | 82.7% | 90.8% | 87.1% | 92.2% | 83.2% | 83.5%
25 | Cc1ncc(CO)c(CO)c1O [Pyridoxine hydrochloride] | 104% and 103% | 111% | 104% | 112% | 105% | 110% | 104% | 96.7%
26 | CC1C(=O)OC2C(O)C34C5CC(C(C)(C)C)C36C(OC(=O)C6O)OC4(C(=O)O5)C12O (stereo not given) [Ginkgolide B] | 110% | 114% | 111% | 109% | 107% | 109% | 113% | 105%
27 | CO/N=C(\C(=O)N[C@@H]1C(=O)N2C(C(=O)[O-])=C(C[n+]3ccn4ncccc43)CS[C@H]12)c1nsc(N)n1 [Cefozopran hydrochloride] | 108% and 99.3% | 101% | 100% | 114% | 99.4% | 106% | 95.2% | 95.9%
28 | CN1CCN(c2ccc(C(=O)Nc3n[nH]c4ccc(Cc5cc(F)cc(F)c5)cc34)c(NC3CCOCC3)c2)CC1 [Entrectinib (RXDX-101)] | 0.53% and 0.51% | 0.41% | 0.56% | 2.11% | 0.29% | 0.28% | 0.22% | 0.35%
29 | O=c1cc(-c2ccc(O)cc2)oc2cc(O)c([C@@H]3O[C@H](CO)[C@@H](O)[C@H](O)[C@H]3O)c(O)c12 [Isovitexin] | 98.2% and 98.6% | 98.3% | 92.1% | 93.6% | 95.1% | 95.9% | 99.7% | 103%
30 | O=C1c2c(O)cccc2C([C@@H]2O[C@H](CO)[C@@H](O)[C@H](O)[C@H]2O)c2cc(CO)cc(O)c21 (stereo not given in full) [Aloin (Barbaloin)] | 105% and 104% | 98.5% | 105% | 102% | 109% | 104% | 98.1% | 102%
31 | CS(=O)(=O)N1CCc2c(-c3cnc(N)nc3)nc(N3CCOCC3)nc21 | 56.4% and 67% | 66.8% | 53.6% | 42.5% | 34.2% | 35.9% | 17.8% | 25.3%
32 | CCn1c(=O)c(-c2ccc(-c3cncs3)cc2Cl)cc2cnc(Nc3ccc(N4CCN(C)CC4)cc3)nc21 | 86.2% and 86.7% | 74.6% | 75.6% | 75.9% | 46.6% | 53.2% | 71% | 61.2%
33 | CC(C)C1=CC2=CC[C@@H]3[C@](C)(CCC[C@@]3(C)C(=O)O)[C@H]2CC1 [Abietic Acid] | 113% and 104% | 98.8% | 105% | 115% | 99.5% | 105% | 90.9% | 95.5%
34 | CNC1CCC(N(Cc2cccc(-c3ccncc3)c2)C(=O)c2sc3ccccc3c2Cl)CC1 (stereo not given) [Smoothened Agonist (SAG) HCl] | 18.8% and 30.6% | 29.8% | 53.8% | 51.4% | 36.6% | 48.6% | 3.18% | 26.1%
35 | O=C(O)CCc1ccc(O)cc1 [Phloretic acid] | 99.4% and 99.9% | 94.6% | 93.9% | 104% | 109% | 103% | 99.2% | 105%
36 | CCCC1O[C@@H]2C[C@H]3[C@@H]4CCC5=CC(=O)C=C[C@]5(C)[C@H]4[C@@H](O)C[C@]3(C)[C@]2(C(=O)CO)O1 (stereo not given in full) [Budesonide] | 85.5% and 95.1% | 83.7% | 97.6% | 103% | 86.1% | 84% | 70.5% | 87.6%
37 | COc1cc(OC2CCN(C)CC2)ccc1Nc1ncc2c(n1)n(C1CCCC1)c(=O)n2C | 81.2% and 76.4% | 78.1% | 44.7% | 38.6% | 10.8% | 14% | 4.89% | 13.5%
38 | CNC[C@H](O)[C@@H](O)[C@H](O)[C@H](O)CO.CNC[C@H](O)[C@@H](O)[C@H](O)[C@H](O)CO.O=C([O-])CN(CCN(CC(=O)[O-])CC(=O)O)CCN(CC(=O)[O-])CC(=O)O.[Gd+3] [Gadopentetate Dimeglumine] | 96.2% and 95.2% | 101% | 94.1% | 98.4% | 99.2% | 98% | 98.2% | 97.7%
39 | COc1cc(Nc2ncc3c(n2)-c2ccc(Cl)cc2C(c2c(F)cccc2OC)=NC3)ccc1C(=O)O [MLN8237 (Alisertib)] | 46.2% and 63.8% | 60% | 87.3% | 108% | 30.6% | 17.7% | 43.5% | 44.5%
40 | CCC(C)CC(C)CCCCCCCCC(=O)NC1CC(O)C(O)NC(=O)C2C(O)CCN2C(=O)C(C(O)CC(N)=O)NC(=O)C(C(O)C(O)c2ccc(O)cc2)NC(=O)C2CC(O)CN2C(=O)C(C(C)O)NC1=O (stereo not given) [Pneumocandin B0] | 96.7% and 91.6% | 90% | 97% | 95.1% | 93.5% | 98.7% | 95.7% | 91.8%
